GALC G270D act = A Novel Cell-Based Assay to Identify Small Molecules for B -Galactocerebrosidase; P54803; 145M-Twi-hGALC-G270D cells (Twitcher mouse brain line with human GALC G270D), HMU-beta-Gal fluorescence, 48 h; Potency, µM (doses to about 57.5 µM), actives largely listed as activators; 45,000 tested, 0.1% active; also: potency is read from the fitted curve at half-maximal effect; 0% is about no effect; nearly all actives have a fitted effect of over 65% in size
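Mutant human GALC (G270D), stably expressed in a Twitcher mouse brain cell line lacking endogenous GALC, is measured in live-treated cells via 6-hexadecanoylamino-4-methylumbelliferyl-β-galactoside hydrolysis (0.1 mM final, pH 5.2) with fluorescent detection.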
FH mod = Identification of activators of human fumarate hydratase by quantitative high-throughput screening; FH coupled MDH/diaphorase resazurin fluorescence, 15 min; 54,000 tested, 0.22% active; Potency, µM (doses to about 79.9 µM), for inactives: at the top dose activity change, negative = inhibition, usual class: inhibitors; AID 1347055, 2019; also: potency is read from the fitted curve at half-maximal effect; % is scaled to controls: 0 for no effect and ±100 for the full control effect; the screen sought activators but most active calls are inhibition curves; nearly all actives have a fitted effect of over 45% in size
NTMT1 inhibitor = Primary qHTS for Inhibitors of N-terminal methyltransferase 1 (NTMT1): MTaseGlo Assay. N-terminal Xaa-Pro-Lys N-methyltransferase 1 (Homo sapiens), Q9BV86. AID 1645870, 2021. NTMT1 MTase-Glo SAH luminescence, purified enzyme. Potency, µM (highest dose often 114 µM), for inactives: top-dose activity change, negative = inhibition, actives largely listed as inhibitors. 59,000 tested, 2.5% active;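 also: potency is read from the fitted curve at half-maximal effect; plate controls were DMSO vehicle for no effect and no enzyme for full effect; nearly all actives have a fitted effect of over 65% in size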
HSD17B4 inh = Extended Characterization of HPGD Inhibitors: Counterscreen Against HSD17b4. Potency, µM (doses to about 57.1 µM), inactives show at the highest dose activity change, negative = inhibition, actives largely listed as inhibitors. AID 743187, 2013. purified HSD17B4, estradiol/NAD+, NADH fluorescence. 230 tested, 10% active. shares compounds with NTMT1 inhibitor
ALDH1A1 counter = Extended Characterization of HPGD Inhibitors: Counterscreen Against ALDH1A1; shares compounds with NTMT1 inhibitor; recombinant ALDH1A1, NADH fluorescence, propionaldehyde/NAD+; Potency, µM (series often up to 57.1 µM), without a hit: at the top dose activity change, negative = inhibition, usual class: inhibitors; 230 tested, 93% active
NNMT inh = Counterscreen qHTS for Inhibitors of N-terminal methyltransferase 1 (NTMT1): NNMT MTaseGlo assay | shares compounds with NTMT1 inhibitor | NNMT MTase-Glo luminescence, SAH detection | Potency, µM (series often up to 57.1 µM), for inactives: top-dose activity, negative = inhibition, most hits filed as inhibitors | 120 tested, 10% active
* marks the source's active call; other numbers are inactive results; i = inactive; ? = inconclusive; . = no result shown; [ ] = dose if it differs, or a comment. The entries come from a sample that favours hits as a whole. Calls follow the shape of the dose curve; as a rule, active = well fitted curve in the direction sought with a large enough effect; inconclusive = small, poorly fitted or top-dose-only effect, or another doubt; inactive = no such curve, though single readings can be large; an effect the other way counts as inactive or inconclusive.

SMILES	GALC G270D act	FH mod	NTMT1 inhibitor	others
C=CC(=O)N1C[C@H](Nc2ncnc3[nH]ccc23)CC[C@@H]1C	.	.	10%
Cc1ccc(NC(=O)Nc2nnc(Sc3ncnc4cc(OCCCN5CCOCC5)ccc34)s2)cc1	.	6%	65%
Cc1cc(-c2nnc3n2CCCCC3)c(C)n1-c1cccc(C(F)(F)F)c1	.	.	10%	HSD17B4 inh=10%;ALDH1A1 counter=?
Cc1ccc(-n2c(C)cc(-c3nnc4n3CCCCC4)c2C)cc1	.	.	3%	HSD17B4 inh=7%;ALDH1A1 counter=?
COc1cc(Nc2c(C#N)cnc3cc(OCCCN4CCN(C)CC4)c(OC)cc23)c(Cl)cc1Cl	i	-17%	7.9µM*	NNMT inh=20µM*
C/C=C/c1ccc2oc(-c3ccc(O)c(OC)c3)c(C)c2c1	.	?	4%[57.5 µM]	NNMT inh=-9%
FC(F)(F)c1ccccc1-c1nc(NCc2ccc(-c3ccc4ccccc4c3)cc2)c2ccccc2n1	.	.	20%
COC(=O)CC1OC(C)C2=C(O)c3c(O)cccc3C(=O)C23OC13 (stereo unspecified)	.	?	-8%[29.8 µM]
OC[C@@]1(O)CO[C@@H](OC[C@H]2O[C@@H](OCc3ccccc3)[C@H](O)[C@@H](O)[C@@H]2O)[C@@H]1O	.	8%[53.3 µM]	-8%[29.8 µM]
COc1ccc(C2Nc3ccccc3C(=O)N2Cc2ccccc2)cc1COc1c(C)cc(NC(C)=O)cc1C (stereo unspecified)	.	.	3%
